Drawing on PubChem BioAssay (NCI), this text covers growth for eight molecules.

Molecules are shown by their SMILES. This is part of a sample that, as a whole, favours compounds with a hit. Of some 83,000 tested, about 20% had one in any assay.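 Note: values are percent growth. 100 is the growth of untreated cells, values between 100 and 0 indicate rising inhibition; between -100 and 0 indicates cell death.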 Values without a mark were called inactive. Calls of active or inactive are those of the source. How the source made its calls: active means growth percent below 10; inactive means the rest.

Test systems include EKVX NSCLC; SN12C renal; UO-31 renal; TK-10 renal; ACHN renal; CAKI-1 renal; A498 renal; CCRF-CEM leukemia; MOLT-4 leukemia; SR leukemia; RPMI-8226 leukemia; OVCAR-8 ovarian; OVCAR-5 ovarian; OVCAR-4 ovarian; SK-OV-3 ovarian; IGROV1 ovarian; HS 578T breast; NCI/ADR-RES ovarian; T-47D breast; OVCAR-3 ovarian.
Common to all, as to test: NCI-60 one-dose screen, 48 h (100 = growth as untreated, 0 = no growth, -100 = all killed)
Common to all, as to details: 10 µM unless noted

As for `N[C@@H](Cc1cn(-c2ccnc3ccccc23)nn1)C(=O)O`, the growth with EKVX NSCLC was 98.5%; in the assay on SN12C renal, 93.2%; in the assay on UO-31 renal, 88.2%; with TK-10 renal it was 101%; in the assay on ACHN renal, 96.1%; in the assay on CAKI-1 renal it was 97.3%. Moreover, the growth is 110% with A498 renal; 103% in the assay with CCRF-CEM leukemia; 107% with MOLT-4 leukemia; 95.1% with SR leukemia; 106% in the assay with RPMI-8226 leukemia; 104% in the assay on OVCAR-8 ovarian. Further, the growth with OVCAR-5 ovarian is 101%; with OVCAR-4 ovarian, 109%; in the assay on SK-OV-3 ovarian it was 101%; in the assay on IGROV1 ovarian, 102%; in the assay on HS 578T breast, 109%; with NCI/ADR-RES ovarian, 103%. Further, in the assay on T-47D breast, the growth is 101%.

Take `CCOC(=O)c1sc(N)c(C(=O)OCC)c1C`: the growth in the assay with EKVX NSCLC is 25.9%; in the assay with SN12C renal, 54.9%; with UO-31 renal it was 31.3%; in the assay with TK-10 renal, 41.1%; with ACHN renal, 52.9%; in the assay with CAKI-1 renal it was 39.1%. The growth in the assay with A498 renal was 13.4%; in the assay with CCRF-CEM leukemia, 42%; in the assay on MOLT-4 leukemia, 26.5%; with SR leukemia it was 47.2%; with RPMI-8226 leukemia, 42.3%; in the assay on OVCAR-8 ovarian, 65.1%. For the same molecule, the growth was 67.6% with OVCAR-5 ovarian; 62% with OVCAR-4 ovarian; 56.9% in the assay on IGROV1 ovarian; 70.5% in the assay with OVCAR-3 ovarian; 30.9% with HS 578T breast; 7.83% (active) with T-47D breast.

For `CC1=C(C)C(=O)C(Nc2cccc(C(F)(F)F)c2)=C(Cl)C1=O`, the growth is 49.4% in the assay on EKVX NSCLC; 87.6% with SN12C renal; 77.3% in the assay on UO-31 renal; 184% in the assay with TK-10 renal; -37.7% (active) in the assay on ACHN renal; 92.7% with CAKI-1 renal. In addition, the growth in the assay on A498 renal is 55.2%; with CCRF-CEM leukemia, 5.9% (active); in the assay on MOLT-4 leukemia, 23.5%; with SR leukemia, 25%; in the assay on RPMI-8226 leukemia, -3.12% (active); in the assay on OVCAR-8 ovarian, 87.1%. The growth in the assay on OVCAR-5 ovarian is 100%; in the assay with OVCAR-4 ovarian, -80.4% (active); in the assay on IGROV1 ovarian, -7.2% (active); in the assay on OVCAR-3 ovarian, 70.4%; in the assay with HS 578T breast, 87.6%; with T-47D breast it was -39% (active).

Consider `COc1cccc(-c2nn(-c3ccccc3)cc2-c2ccnc(N3CCN(C(=O)Nc4ccc(F)cc4)CC3)c2)c1`, for which the growth was 62.1% in the assay with EKVX NSCLC; 67.4% in the assay on SN12C renal; 34.4% with UO-31 renal; 92.9% in the assay on TK-10 renal; 67.6% with ACHN renal; 49.2% in the assay on CAKI-1 renal. Moreover, the growth in the assay on A498 renal was 56.9%; in the assay on CCRF-CEM leukemia, 31.8%; in the assay with MOLT-4 leukemia, 19.3%; with SR leukemia it was 24.8%; in the assay with RPMI-8226 leukemia it was 21.4%; in the assay on OVCAR-8 ovarian it was 48.8%. Further, the growth in the assay on OVCAR-5 ovarian was 97.6%; in the assay with OVCAR-4 ovarian, 51.2%; in the assay with SK-OV-3 ovarian, 107%; in the assay on IGROV1 ovarian it was 79.1%; with HS 578T breast, 85.8%; with NCI/ADR-RES ovarian, 33.4%. Besides, the growth in the assay on T-47D breast is 3.31% (active).

For `CC(C)(C)Nc1nc2c(OCCc3ccccc3)cccn2c1-c1ccc(Cl)cc1`, the growth with EKVX NSCLC is 5.46% (active); with SN12C renal it was 10.3%; in the assay with UO-31 renal, 0.0667% (active); in the assay with TK-10 renal it was 20.8%; in the assay on ACHN renal it was 8.77% (active); with CAKI-1 renal, 29.3%. In addition, the growth in the assay on A498 renal is 56%; in the assay on CCRF-CEM leukemia it was 6.47% (active); in the assay on MOLT-4 leukemia, 4.83% (active); in the assay with SR leukemia, 1.41% (active); in the assay with RPMI-8226 leukemia it was -16.1% (active); in the assay on OVCAR-8 ovarian, 26.3%. Besides, the growth with OVCAR-5 ovarian was 29.4%; in the assay with OVCAR-4 ovarian it was 18.2%; with SK-OV-3 ovarian it was 42.2%; with IGROV1 ovarian, 23.8%; with OVCAR-3 ovarian it was 6.36% (active); with NCI/ADR-RES ovarian, 4.99% (active). Besides, in the assay on T-47D breast, the growth was 8.79% (active).

`COc1cccc(-c2nn(-c3ccccc3)cc2-c2ccnc(N3CCN(C(=O)c4ccccc4)CC3)c2)c1`: the growth in the assay with EKVX NSCLC is 103%; in the assay on SN12C renal, 87.6%; with UO-31 renal it was 72.3%; with TK-10 renal, 127%; in the assay on ACHN renal it was 93%; with CAKI-1 renal, 86.2%. The growth in the assay with A498 renal was 66.9%; in the assay on CCRF-CEM leukemia, 52.9%; in the assay on MOLT-4 leukemia, 43.8%; with SR leukemia, 27.5%; in the assay on RPMI-8226 leukemia it was 47.7%; in the assay with OVCAR-8 ovarian it was 56.4%. In addition, the growth in the assay on OVCAR-5 ovarian was 112%; with OVCAR-4 ovarian, 77.9%; with SK-OV-3 ovarian, 118%; in the assay on IGROV1 ovarian, 76%; in the assay on HS 578T breast, 100%; with NCI/ADR-RES ovarian, 43.4%. Also, the growth with T-47D breast was 50.3%.

In the case of `COc1ccc(N/N=C/c2c(-c3ccc(S(C)(=O)=O)cc3)nc3ccccn23)cc1`, the growth is 69.2% in the assay on EKVX NSCLC; 49.8% with SN12C renal; 30.2% with UO-31 renal; 57.3% in the assay with TK-10 renal; 32.2% in the assay on ACHN renal; 20.3% in the assay with CAKI-1 renal. Further, the growth in the assay on A498 renal is 35.6%; in the assay with CCRF-CEM leukemia it was 32%; in the assay on MOLT-4 leukemia, 18.6%; in the assay with SR leukemia it was 57.1%; in the assay on RPMI-8226 leukemia it was 32.2%; in the assay on OVCAR-8 ovarian it was 49.1%. The growth in the assay on OVCAR-5 ovarian is 67.4%; in the assay on OVCAR-4 ovarian it was 42.1%; with SK-OV-3 ovarian it was 62.2%; in the assay on IGROV1 ovarian it was 51.9%; in the assay with HS 578T breast, 62.4%; with NCI/ADR-RES ovarian, 34%. In addition, in the assay on T-47D breast, the growth was 26.2%.

In the case of `COc1ccc([C@@H]2c3[nH]c4ccccc4c3CC3C(=O)N(C4CCN(Cc5c(F)cccc5F)CC4)CC(=O)N32)c(OC)c1` (some centres undefined), the growth in the assay on EKVX NSCLC was 51.9% [5.26 µM]; in the assay with SN12C renal, 67.5% [5.26 µM]; in the assay with UO-31 renal, 39.7% [5.26 µM]; in the assay with TK-10 renal, 63.5% [5.26 µM]; in the assay on ACHN renal it was 47.6% [5.26 µM]; with CAKI-1 renal, 40.4% [5.26 µM]. The growth with A498 renal is 29.4% [5.26 µM]; in the assay on CCRF-CEM leukemia, 58.1% [5.26 µM]; in the assay on MOLT-4 leukemia it was 49% [5.26 µM]; in the assay on SR leukemia, 79.4% [5.26 µM]; in the assay on RPMI-8226 leukemia, 41.3% [5.26 µM]; in the assay with OVCAR-8 ovarian, 73.4% [5.26 µM]. Moreover, the growth in the assay with OVCAR-5 ovarian is 76.7% [5.26 µM]; in the assay with OVCAR-4 ovarian it was 69.4% [5.26 µM]; in the assay with IGROV1 ovarian, 39.8% [5.26 µM]; in the assay with OVCAR-3 ovarian it was 64.1% [5.26 µM]; in the assay on HS 578T breast, 45.1% [5.26 µM]; with T-47D breast it was 47.1% [5.26 µM].
